Entries with a potency or affinity are not part of this list. Results filed as inconclusive are left out. The source made the active and inactive calls.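 The calls were made as follows: active = signal loss with an EC50 at or below twice the highest valid dose for that sample; inconclusive = flat curve with 30 to 70% inhibition, or poor fit; inactive = the rest.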

This test in a line: P. falciparum Dd2 growth inhibitors, dose response, SYBR Green, dry powder samples, set 9 (AID 1159568). The note with it: P. falciparum Dd2 in erythrocytes, 72 h; series mostly up to 19.5 µM.
With `O=C(NCc1ccc2c(c1)OCO2)[C@@H]1[C@@H](CO)[C@@H]2Cn3c(cccc3=O)[C@H]1N2Cc1cncnc1`, the result was inactive. Consider `Cc1noc(C)c1S(=O)(=O)N(C)C[C@H]1OCc2cn(nn2)CCCC(=O)N([C@@H](C)CO)C[C@@H]1C`, for which the result was inactive. Consider `COCC(=O)N1C[C@H](C)[C@@H](OC)CN(C)C(=O)c2ccc(NC(=O)Nc3cccc(F)c3)cc2OC[C@@H]1C`, for which the outcome was inactive.

Regarding `C[C@H]1CN([C@@H](C)CO)C(=O)CCCn2cc(nn2)CO[C@H]1CN(C)C(=O)Nc1cccc2ccccc12`, the result was inactive. On to `CC(C)[C@@H]1COCc2cnnn2CCC[C@H](C)C(=O)N1`, for which the molecule was called inactive. For `COc1ccc(NC(=O)N(C)C[C@H]2Oc3ccc(NC(=O)CCN4CCOCC4)cc3C(=O)N([C@H](C)CO)C[C@@H]2C)cc1` the value was “inactive”; for `COc1ccc(CNC(=O)C[C@H]2CC[C@@H](NC(=O)CN(C)C)[C@H](CO)O2)cc1`, “inactive”. For `COc1cccc(NC(=O)N[C@@H]2CC[C@H](CC(=O)N3CCN(C)CC3)O[C@@H]2CO)c1` the value was “inactive”.

The values are drawn from PubChem BioAssay AID1159568 (Broad Institute, 2015).
